Bioassay records deposited in PubChem by National Center for Advancing Translational Sciences (NCATS).
The list is not random: actives were taken first. Their share in the collection is about 4.7%.
D1 PAM: human D1 dopamine receptor positive modulation. potentiation, % at 10 µM. P21728. AID 504651. 360,000 compounds, 0.036% hits. HEK293 TREx D1 cells, calcium flux, dopamine EC20 potentiation; in the data active = potentiation above about 30%; note: 0% is about no effect
TRHR ag: agonists of human TRH receptor | activation, % at 2 µM | TRHR cells, calcium flux fluo-8, FDSS agonist mode | 360,000 compounds, 0.18% hits; note: 0% is about no effect
Target sequence (P34981 whole entry, looked up): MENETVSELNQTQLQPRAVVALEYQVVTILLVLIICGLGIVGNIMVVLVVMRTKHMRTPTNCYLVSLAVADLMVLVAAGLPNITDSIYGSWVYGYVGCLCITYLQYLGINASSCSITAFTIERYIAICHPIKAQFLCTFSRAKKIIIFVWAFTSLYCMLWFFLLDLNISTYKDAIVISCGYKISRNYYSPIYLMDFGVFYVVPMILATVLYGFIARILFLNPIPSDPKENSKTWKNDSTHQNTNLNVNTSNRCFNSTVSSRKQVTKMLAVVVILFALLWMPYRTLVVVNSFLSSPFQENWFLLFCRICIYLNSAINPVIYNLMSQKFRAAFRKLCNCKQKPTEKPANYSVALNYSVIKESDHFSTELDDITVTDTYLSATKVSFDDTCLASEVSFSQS
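TRHR-expressing cells loaded with fluo-8 calcium dye; 23 nL library compound pin-transferred, kinetic FDSS fluorescence (Ex 480/Em 530) recorded about 180 s for agonist-induced calcium release, before a 10 nM TRH EC20 addition for potentiator mode.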
D1 antag: antagonists of human D1 dopamine receptor. P21728. HEK293 TREx D1 cells, calcium flux, dopamine EC80; active compounds read low. activity change, negative = inhibition, % at 10 µM. 360,000 compounds, 3.2% hits. AID 504652; in the data active = activity change below about -30%; note: % is set by controls: 0 for no effect and ±100 for the full control effect
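Calcium flux readout: force-coupled, inducible Hek293 Trex D1 line, cells induced overnight at 30 C with tetracycline, dye-loaded 30–90 min at RT. Antagonism scored against EC80 dopamine challenge given 180 s after compound.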
D1 agonist: activates the human D1 dopamine receptor; HEK293 T-REx D1 cells, calcium flux, agonist mode; activation, % at 2 µM; P21728; 360,000 compounds, 1% hits; note: 0% is about no effect
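Tetracycline-induced HEK293 TREx D1 cells, force-coupled to calcium signalling, were dye-loaded with a no-wash calcium kit. Compound was pin-added after a 10 s baseline. Fluorescence was read kinetically at 1 cycle/s for 180 s, with calcium rises flagged as agonism.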
TRHR enhancer: TRH receptor (human) allosteric enhancement; enhancement, % at 2 µM; TRHR cells, fluo-8 calcium fluorescence, EC20 TRH enhancement; P34981; 360,000 compounds, 0.66% hits; in the data active = enhancement above about 30%; note: 0% is about no effect
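Enhancer read-out: after compound pinning and an initial kinetic agonist-mode read, an EC20 of TRH (10 nM final) was injected and fluo-8 calcium signal (Ex 480/Em 530) followed at 1 s/cycle for 100 cycles in TRHR-expressing cells.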
Numbers without * were called inactive; . = not tested or not shown; ! = not confirmed by another sample. Cut-off read from the data, not from the text of the source, unless noted: active = activation above about 30%; inactive = the rest.

SMILES | D1 PAM | TRHR ag | D1 antag | D1 agonist | TRHR enhancer
COc1ccc(CCN(C)CC(O)COC(c2ccc(F)cc2)c2ccc(F)cc2)cc1OC (stereo unspecified) | -19 | 2 | -27 | 33* | 3
COc1cccc(CNC(=O)c2cc3c(s2)-c2ccccc2OC3)c1 | -6 | 0 | -11 | 2 | 1
COc1ccc(CCNC(=O)CN(c2ccccc2)S(=O)(=O)N(C)C)cc1OC | -2 | 1 | 1 | 0 | -14
CC(=O)OCc1c(-c2ccccc2)c2cc([N+](=O)[O-])ccc2n1C | -5 | 0 | -47* | 4 | -5
O=C1c2ccccc2C(=O)c2c1cccc2N(CCO)CCO | 5 | 0 | 2 | 0 | -2
NC(=O)CSc1nc2ccc(NC(=O)COc3ccccc3)cc2s1 | -1 | 0 | 0 | 7 | 0
COc1ccc(OCCCC(=O)Nc2cccc(SC)c2)cc1 | 8 | 0 | -73* | 2 | 9
C=CCc1ccc(OCC(O)CN2CCN(c3ccccc3OC)CC2)c(OC)c1 (stereo unspecified) | -7 | 0 | -10 | 11 | 6
N#CC1=C(N)SC(N)=C(C#N)C1c1ccc(C(F)(F)F)cc1 | 1 | 2 | -2 | -1 | 3
COC(=O)NNC(=O)c1ccccc1OC | -5 | -2 | -7 | 1 | -1
CCc1ccc(CNC(=O)CN2C(=O)CSc3c2c(C)nn3-c2ccccc2)cc1 | -2 | 1 | 9 | 1 | -3
CC(=O)Nc1nonc1-c1nc2ccccc2n1Cc1ccccc1Br | -2 | -1 | -70* | 1 | 12
CCc1ccc(NC(=O)CCc2ccc(C)o2)cc1 | 7 | -4 | -9 | 2 | 3
Cc1ccc(C)c(N2CCN(c3nc4ccccc4c(=O)n3-c3ccc(Cl)cc3)CC2)c1 | 2 | 1 | -56* | 1 | -4
COc1ccc(Nc2nnc(-c3ccc(C)c(S(=O)(=O)NCc4nc5ccccc5[nH]4)c3)c3ccccc23)cc1 | -2 | -1 | 1 | 4 | 8
O=C(CCN1CCN(c2ccccc2F)CC1)Nc1ccc(F)cc1 | -26 | 0 | -14 | 2 | -3
COc1cccc2c1-c1c(O)cccc1C2=O | 2 | 2 | -3 | 7 | -3
CNC(=O)/C(C#N)=C/c1cn(CC(=O)NCc2ccco2)c2ccccc12 | 2 | 0 | -10 | -3 | 5
O=C(CNC(=O)C1CCCCC1)NNC(=O)c1ccccc1Br | -8 | 1 | -35* | 2 | 20
CCN(CC)CCCNC(=O)Cn1cnc2ccc(S(=O)(=O)N3CCC(C)CC3)cc2c1=O | -5 | 0 | -39* | 2 | -6
CCn1c(N2CCN(C(=O)c3ccco3)CC2)nc2ccccc21 | -6 | 0 | 8 | 3 | 1
CCCCn1nnnc1SCC(=O)NCc1ccco1 | -11 | 0 | -33* | 3 | -7
COc1ccc(NC(=O)Nc2c[nH]c(=O)[nH]c2=O)c(OC)c1 | 1 | 0 | -8 | 2 | -3
COc1ccc(Cl)cc1NC(=O)CSc1nc2sccc2c(=O)[nH]1 | 10 | -1 | 6 | 1 | 4
CC(=O)Oc1ccc(-c2cccc(C(=O)OCC(=O)N(C)c3ccccc3)c2)cc1 | -4 | 1 | -84* | 5 | 6
SMILES | D1 PAM | TRHR ag | D1 antag | D1 agonist | TRHR enhancer
Cc1c(Cl)cccc1NC(=O)Nc1ccc2snnc2c1 | -4 | 2 | -29 | 39* | -1
Cc1ccc(S(=O)(=O)NC(Cc2ccccc2)C(=O)O)cc1 (stereo unspecified) | 1 | 0 | -8 | 2 | -2
COc1ccc(CCNC(=S)NC(=O)c2ccccc2)cc1C | -7 | 0 | -33* | 6 | -5
CC(C)c1cc(=O)oc2c3c4c(cc12)CCCN4CCC3 | -5 | 6 | 6 | 30* | 1
Cc1cc(NC(=O)CCSc2ccccc2)ccc1Br | -9 | 0 | -30* | 5 | 18
CSc1ccc(Cn2nnc(C(=O)NCc3ccccc3)c2N)cc1 | 7 | 3 | -4 | 49* | -4
O=C(CN1C(=O)c2cccc3cccc1c23)Nc1ccc2c(c1)OCO2 | 2 | -2 | 6 | 1 | 31*
CC(=O)NS(=O)(=O)c1ccc(NC(=O)COc2ccc(C(=O)c3ccccc3)cc2)cc1 | -7 | 1 | -16 | 7 | -5
CC(C)(C)C(=O)Nc1ccc(-c2nc3ccccc3s2)cc1 | 0 | 1 | 0 | -1 | -7
CC(=O)Nc1ccc(S(=O)(=O)N(C)Cc2ccccc2)cc1 | -13 | 0 | 3 | 10 | 1
Cc1ccccc1S(=O)(=O)N1CCN(S(=O)(=O)c2ccc3c(c2)OCCO3)CC1 | 3 | 0 | -12 | 4 | 2
Cc1ccc(C)c(NS(=O)(=O)c2cc(C(=O)NCc3ccccn3)ccc2Cl)c1 | 12 | 0 | -14 | 0 | 6
CC(C)C1COC(c2cccn2Cc2ccccc2Cl)=N1 (stereo unspecified) | 2 | -1 | -38* | 0 | 11
N#CCCSc1ccccc1NC(=O)c1cc(=O)c2ccccc2o1 | -2 | 0 | 1 | 2 | -2
COc1ccc(OCC(=O)NCc2ccc3c(c2)CCN3C(=O)c2ccc(F)cc2)cc1 | 2 | 0 | -2 | 5 | 0
O=C(NCCNC(=O)c1ccc(Br)o1)c1ccc(Br)o1 | 1 | 3 | 5 | 14 | 38*
Cc1ccc(S(=O)(=O)N2CCCC2C(=O)OCc2nc3ccccc3s2)cc1 (stereo unspecified) | -3 | -2 | 1 | 45* | 0
COCCCNC(=O)c1ccc(-n2nc(C(F)(F)F)cc2-c2cccs2)cc1 | -7 | -1 | -2 | 11 | 0
CN(C)C(=O)N(CCCN1CCOCC1)Cc1cccc2ccccc12 | -14 | 0 | -49* | 2 | -7
O=C(Nc1nccs1)c1cccc(S(=O)(=O)N2CCOCC2)c1 | 1 | 0 | 3 | 3 | 7
N=c1n(CCN2CCCCC2)c2ccccc2n1CC(O)c1ccc(Cl)c(Cl)c1 (stereo unspecified) | -3 | -1 | 15 | 65* | 2
COc1cc(/C=C2\Oc3cc(O)ccc3C2=O)ccc1O | -6 | 33* | 7 | 63* | -7
Cc1ccc(C)c(N2CCN(C(=O)c3cccc(-n4c(C)nc5cccnc54)c3)CC2)c1 | -2 | 2 | -21 | 15 | -6
Fc1ccc(CNc2ncnc3onc(-c4ccc(F)cc4)c23)cc1 | 0 | -1 | -5 | 2 | 4
CCOc1ccc(CN2CCN(Cc3cc4ccccc4[nH]3)CC2CCO)cc1 (stereo unspecified) | 6 | 24 | -30* | 41* | -7
COc1cccc(NC(=O)c2oc3ccccc3c2NC(=O)c2ccc(C(F)(F)F)cc2)c1 | -3 | 1 | -2 | 6 | -3
O=[N+]([O-])c1ccc(O)c(/C=N/NC(=S)Nc2ccc(Cl)cc2Cl)c1 | -12 | 1 | -40* | 12 | -14
O=C(NC1CCCC1)c1ccc2c(=O)n(Cc3ccccc3)c(SCc3cccc([N+](=O)[O-])c3)nc2c1 | 0 | 1 | 18 | 2 | -2
